The entries come from a sample that favours hits as a whole.
Vaccinia pol inh: blocks vaccinia virus processive DNA synthesis; in vitro processive DNA synthesis, absorbance read-out; active compounds read low; AID 493162; normalized absorbance, % (test concentration not listed); hit rate 0.94% among 46,000; in the data active means normalized absorbance mostly below about 85%, no sharp cut-off; inactive means mostly above about 86%
Numbers stand for hits; . = inactive.

SMILES	Vaccinia pol inh
COc1ccc2nc(NC(=O)c3cccnc3)sc2c1	.
C/C(=N\N)c1ccc2ccccc2c1	83
COc1ccc(-c2cc(=Nc3ccc(O)cc3)c3cc(C)ccc3o2)cc1	54.5
Cc1ccc(C)n1C(CC(=O)O)c1ccc(F)cc1 (stereo not given)	.
CC(C)CCNc1c2c(nc3nncn13)CCC2	.
C[n+]1[nH]oc(=O)c1-c1ccccc1	.
O=C(O)CC(c1ccsc1)n1cccc1 (stereo not given)	.
FC(F)(F)c1ccc(C2=NCCc3sccc32)cc1	.
OC(CN1CCSCC1)C(F)(F)F (stereo not given)	.
COC(CNC(=O)c1cc2c(=O)[nH]c3ccc(C)cc3c2s1)OC	.
Cc1ccc2cc(CN(C(=O)c3cccc(Cl)c3)C(C)C)c(=O)[nH]c2c1	.
Cc1c(C(=O)/C=C/N(C)C)nnn1-c1ccccc1	.
Cc1onc(-c2ccccc2)c1CNC(=O)NC1CCN(C(=O)OCc2ccccc2)CC1	.
Cc1cc(=O)oc2c(CN3CCCCC3)c(O)ccc12	.
COC(=O)[C@@]1(C)CCCC2(C)c3ccc(C(C)C)cc3CCC21 (stereo not given in full)	.
COC(=O)c1sccc1S(=O)(=O)N1CCN(c2ncnc3c(C)csc23)CC1	.
Cc1ccc(NC(=O)C2CC(=O)N(Cc3ccccc3)C(=Nc3ccccc3)S2)c(C)c1 (stereo not given)	.
CCN(Cc1ccccc1)C(=O)Cn1cc2c(n1)-c1c(oc(C(=O)N3CCCC3)c1C)CC2	.
OCC(O)Cn1c2ccc(Br)cc2c2cc(Br)ccc21 (stereo not given)	64.7
O=c1c2ccccc2c(C=NCc2cccnc2)c(O)n1-c1ccccc1C(F)(F)F	.
COC(=O)c1cc(Cl)c(NC(=S)NC(=O)C(C)(C)C)cc1OC	.
O=C(Nc1ccccc1C(=O)O)OCC1c2ccccc2-c2ccccc21	41
O=C(NN1C(=O)c2ccccc2NC12CCCC2)c1ccccc1	.
COc1cc(/C=C2\SC(=S)N(C(C(=O)O)C(C)C)C2=O)cc(OC)c1O (stereo not given)	.
Cn1c2ccccc2c2c3c(c4c5ccccc5n(CCC#N)c4c21)CNC3=O	.
SMILES	Vaccinia pol inh
Cc1ccc(C(=O)NCCN2CCCC2)cc1	.
COc1cc2cc(C)nc(C)c2cc1OC	68.0
CCOC(=O)C1C(=O)C=C(c2ccco2)CC1c1ccc(N(C)C)cc1 (stereo not given)	.
COc1ccc(-c2cc3ccccn3c2C(=O)c2cccnc2)c(OC)c1	44
O=C(Nc1nc2ccc(Cl)cc2s1)C1CCCCC1	.
NC(=O)Cn1c(=O)c2ccccc2n(CC(N)=O)c1=O	.
CNC1c2cccc(OC)c2OCC1CO (stereo not given)	.
COc1cc2cc(=O)[nH]c(C)c2cc1OC	.
CC(=O)N[C@@H](CC(C)C)C(=O)N[C@@H](CC(C)C)C(=O)N[C@H](C=O)CCCN=C(N)N	.
CSCCn1c(-c2ccccc2)cc(C(=O)N2CCCC2)c1C	.
COc1ccc(C(=O)CSc2ncccn2)cc1	.
Cc1ccc(/C=C/C(=O)O)o1	.
N#Cc1c(-c2ccccc2)cc(-c2ccccc2)nc1N	.
CCOC(=O)c1cc(-c2ccnn2S(=O)(=O)c2cccc(C(F)(F)F)c2)on1	69
CCC(Sc1nc2ccncc2[nH]1)C(=O)N(Cc1ccccc1)C(C)C (stereo not given)	.
COC(=O)C1Cc2c([nH]c3ccccc23)C(c2ccc(Cl)cc2)N1 (stereo not given)	.
O=S1(=O)CCC(NC(=S)SCc2ccccc2)C1 (stereo not given)	.
O=C(COc1cccc2ccccc12)OC1CCS(=O)(=O)C1 (stereo not given)	.
OC(CN1CCNCC1)Cn1c2ccccc2c2cc(Br)ccc21 (stereo not given)	55.8
CN1CCN(C(=O)COc2cc(=O)n(C)c3ccccc23)CC1	.
Fc1ccc(-c2cn3nc4c(nc3n2)CCCC4)cc1	.
CSc1cccc(NS(=O)(=O)c2cc3[nH]c(=O)c(=O)[nH]c3cc2C)c1	.
CCNc1nc2c(C)cccc2s1	.
CCn1c2c(c3cc(Br)ccc31)CCCC2=O	.
O=[n+]1c(CO)c(CO)n([O-])c2ccccc21	.
SMILES	Vaccinia pol inh
Cc1cc(O)c2c(=O)c(-c3cscn3)c(C)oc2c1	.
O=C(O)c1ccc2c(c1)NC(=O)C1CCCN21 (stereo not given)	48
Cc1ccc2[nH]c(=O)c(CN(C3CCCCC3)S(=O)(=O)c3ccccc3)cc2c1	.
COc1ccc(-c2c(C)oc3cc(O)ccc3c2=O)cc1	.
CN(C)CC(O)Cn1c2ccc(Cl)cc2c2cc(Cl)ccc21 (stereo not given)	27.3
Cc1cc(OC(=O)c2ccco2)nc(SCc2c(Cl)cccc2Cl)n1	50
COc1ccc(-c2cc(C(=O)N(C)Cc3ccccc3)no2)cc1	.
CCOC(=O)c1ccc(N(C(C)=O)c2nc(-c3cc4cccc(OCC)c4oc3=O)cs2)cc1	.
CCOC(=O)c1c(C)oc2c1c(CN1CCN(C)CC1)c(O)c1ccccc12	.
Cc1cc(N2CCCC2)nc2ccc(NC(=S)NCCN3CCc4ccccc4C3)cc12	.
COc1ccc2cc1Oc1ccc(cc1)C[C@H]1c3cc(c(OC)cc3CCN1C)Oc1c(OC)c(OC)cc3c1[C@H](C2)N(C)CC3	84
Cc1cc(Oc2ccccc2)nc(SCc2ccccc2)n1	.
Cc1ccc(Cn2nnc3c(=O)n(Cc4ccc(C(F)(F)F)cc4)cnc32)cc1	.
N#Cc1nc(-c2ccccc2F)oc1N1CCc2ccccc2C1	.
COc1ccc(-c2cc(=O)c3cc(OC(=O)c4ccc(OC)c(OC)c4)ccc3o2)cc1	.
CCCC[C@@H](C=O)NC(=O)[C@H](CC(C)C)NC(=O)[C@H](CC(C)C)NC(C)=O	.
CCN1CCN(CCCNC(=O)c2ccc3nc(/C=C(\O)c4ccc(OC)cc4)c(=O)[nH]c3c2)CC1	48
CC(C(=O)O)N1C(=O)/C(=C/c2cccc3ccccc23)SC1=S (stereo not given)	.
CCNc1nc(C)nc2sc3c(c12)CCCC3	.
Cc1c(C)n(Cc2ccccc2)c2ccc(C(=O)OCCN3CCOCC3)cc12	.
CN[C@@H]1CC2(C)OC([C@@H]1OC)n1c3ccccc3c3c4c(c5c6ccccc6n2c5c31)C(=O)NC4 (stereo not given in full)	56
Oc1ccccc1C=Nc1ccc(-c2nc3ccccc3s2)cc1	.
COc1ccc(-n2ccnc2SCC(=O)NCCc2ccccc2)cc1	.
O=C(O)CCNc1nc2ccccc2s1	.
Cc1cc(C)nc(/N=C(/NC(=O)Cc2ccccc2)N2CCC(C(N)=O)CC2)n1	.
SMILES	Vaccinia pol inh
CCOC(=O)N1CCN(C(=O)c2cc(Nc3ccc(OC)cc3OC)nc3ccccc23)CC1	.
COC(=O)c1ccccc1C(=O)c1ccccc1	.
CCOC(=O)c1c2ccc(O)cc2n2ccccc12	75
CCOc1ccc(-c2c(C#N)c(N)nc(SCC#N)c2C#N)cc1	.
CN(c1ccc(Cl)cc1)c1cc(=O)n(C)c2ccccc12	63
O=C(Nc1ccc(-c2nc3ccccc3o2)cc1)c1ccc(C(=O)c2ccccc2)cc1	.
O=C(O)c1ccccc1C(=O)N1CCCC1	.
CCc1ccc(-c2csc(NC(=O)c3cccs3)n2)cc1	.
CCOc1ccccc1N1C(=O)/C(=C\c2cccs2)SC1=S	.
COc1ccc(OCC(=O)NCc2nc3ccccc3[nH]2)cc1	.
CC(CN1CCNCC1)(NS(=O)(=O)c1ccccc1)c1ccccc1 (stereo not given)	.
COc1ccc(OC)c(NC(=O)c2cccnc2)c1	.
Brc1ccccc1C=Nc1cccc2cnccc12	.
O=C(NCCn1ccc2ccccc21)C1CCCC1	.
Cc1cc(I)ccc1NS(=O)(=O)c1cccs1	.
CC(=O)Oc1ccc2oc(-c3ccccc3)c(C(=O)O)c2c1	.
Cc1ccc(Nc2nc(N3CC(C)OC(C)C3)nc3c2cnn3C)cc1Cl (stereo not given)	.
CC1CN(C(=O)N2CCC(C(=O)O)CC2)c2cc(Cl)ccc2O1 (stereo not given)	68
NC(=O)C1CCN(CCC(=O)Nc2ccccc2)CC1	.

Screening data: PubChem, ICCB-Longwood Screening Facility, Harvard Medical School
